# In publication PMC7862700, “An all-to-all approach to the identification of sequence-specific readers for epigenetic DNA modifications on cytosine”:
# Key:
# Assay in all cases: DAPPL (digital affinity profiling via proximity ligation, sequencing); 10 mM Tris-HCl pH 7.5, 50 mM NaCl, 1 mM DTT, 4% glycerol, room temperature, 30 min; GST-TFs on glutathione beads, 16-mer random dsDNA library, 0.1% formaldehyde crosslink after washing; high values mean tight binding
# Settings in all cases: protein: recombinant; tags: N-terminal GST; dsDNA, one strand shown
# FLI1 = target: T1, FLI1 (Homo sapiens, UniProt Q01543 1-452)
# T1 sequence: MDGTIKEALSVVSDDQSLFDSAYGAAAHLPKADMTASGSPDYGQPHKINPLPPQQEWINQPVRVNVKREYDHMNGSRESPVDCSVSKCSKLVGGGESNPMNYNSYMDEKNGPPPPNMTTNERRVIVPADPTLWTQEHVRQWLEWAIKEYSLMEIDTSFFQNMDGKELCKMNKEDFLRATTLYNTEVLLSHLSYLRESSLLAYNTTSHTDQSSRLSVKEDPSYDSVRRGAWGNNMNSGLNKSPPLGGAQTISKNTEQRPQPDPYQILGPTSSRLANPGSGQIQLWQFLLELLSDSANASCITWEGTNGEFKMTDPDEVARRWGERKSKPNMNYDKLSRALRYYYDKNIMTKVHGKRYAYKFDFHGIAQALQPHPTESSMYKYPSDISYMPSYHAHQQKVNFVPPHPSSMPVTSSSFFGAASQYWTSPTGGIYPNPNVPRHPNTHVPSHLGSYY
# Procedure, shortened: (§1)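 Pools were built from human transcription factors expressed in yeast as GST fusions, captured on glutathione beads and DNA-barcoded, along with a tag-only sample. Incubation with 200 nmole of a 16-mer random double-stranded DNA library lasted 30 min at room temperature in Tris/NaCl/DTT/glycerol buffer, and was followed by washing, 0.1% formaldehyde crosslinking, proximity ligation, PCR amplification and Illumina NextSeq500 sequencing. Binding signal is the quotient of each hexamer's read frequency for a factor and its frequency for the tag-only sample.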
# SPI1 = SPI1 (Homo sapiens, UniProt P17947 1-270)
# Procedure, shortened: as §1
# ELK3 = target: T2, ELK3 (Homo sapiens, UniProt P41970 1-407)
# T2 sequence: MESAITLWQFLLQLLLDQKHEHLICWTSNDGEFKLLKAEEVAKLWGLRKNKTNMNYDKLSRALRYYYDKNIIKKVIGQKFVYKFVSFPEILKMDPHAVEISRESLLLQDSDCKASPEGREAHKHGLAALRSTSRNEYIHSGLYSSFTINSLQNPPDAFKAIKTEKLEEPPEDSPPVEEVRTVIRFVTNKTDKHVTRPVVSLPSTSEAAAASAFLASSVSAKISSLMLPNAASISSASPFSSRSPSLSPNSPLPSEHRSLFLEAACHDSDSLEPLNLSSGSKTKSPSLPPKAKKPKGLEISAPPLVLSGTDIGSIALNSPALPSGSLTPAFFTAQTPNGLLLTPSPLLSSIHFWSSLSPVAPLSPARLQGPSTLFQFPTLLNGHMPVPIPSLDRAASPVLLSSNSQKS
# Procedure, shortened: as §1
# ELF5 = target: T3, ELF5 (Homo sapiens, UniProt Q9UKW6-2 1-255)
# T3 sequence: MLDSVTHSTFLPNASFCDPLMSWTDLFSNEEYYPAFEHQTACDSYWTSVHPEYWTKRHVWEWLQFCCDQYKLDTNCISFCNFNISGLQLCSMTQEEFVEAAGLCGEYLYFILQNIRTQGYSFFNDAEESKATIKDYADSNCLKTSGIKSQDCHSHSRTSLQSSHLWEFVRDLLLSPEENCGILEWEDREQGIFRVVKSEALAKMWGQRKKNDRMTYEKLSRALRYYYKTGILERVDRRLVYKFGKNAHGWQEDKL
# Procedure, shortened: as §1
# CRX = CRX (Homo sapiens, UniProt O43186 1-299)
# Procedure, shortened: as §1
# Sequence of CRX (O43186 whole entry): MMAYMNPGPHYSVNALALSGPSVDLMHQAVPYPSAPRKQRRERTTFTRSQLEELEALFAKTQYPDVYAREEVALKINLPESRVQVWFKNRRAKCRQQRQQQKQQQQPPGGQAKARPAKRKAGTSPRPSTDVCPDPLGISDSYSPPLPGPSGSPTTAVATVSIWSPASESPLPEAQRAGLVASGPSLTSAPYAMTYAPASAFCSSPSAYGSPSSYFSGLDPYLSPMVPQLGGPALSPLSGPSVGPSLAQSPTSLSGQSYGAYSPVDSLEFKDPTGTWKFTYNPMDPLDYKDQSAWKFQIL
Sequence,binding signal (FLI1),binding signal (SPI1),binding signal (ELK3),binding signal (ELF5),binding signal (CRX)
GTTGAC,"1.11 fold enrichment (6-mer frequency, TF over GST control)","1.15 fold enrichment (6-mer frequency, TF over GST control)","1.2 fold enrichment (6-mer frequency, TF over GST control)","1.07 fold enrichment (6-mer frequency, TF over GST control)",–
CATGTT,"1.05 fold enrichment (6-mer frequency, TF over GST control)","1.04 fold enrichment (6-mer frequency, TF over GST control)",–,–,–
ACACGC,"1.15 fold enrichment (6-mer frequency, TF over GST control)",–,"1.12 fold enrichment (6-mer frequency, TF over GST control)","1.02 fold enrichment (6-mer frequency, TF over GST control)",–
ACCGGC,"1.07 fold enrichment (6-mer frequency, TF over GST control)","1.17 fold enrichment (6-mer frequency, TF over GST control)","1.11 fold enrichment (6-mer frequency, TF over GST control)","1.11 fold enrichment (6-mer frequency, TF over GST control)",–
ACGGTA,"1.02 fold enrichment (6-mer frequency, TF over GST control)",–,–,"1.05 fold enrichment (6-mer frequency, TF over GST control)",–
TCAAGC,"1.03 fold enrichment (6-mer frequency, TF over GST control)",–,"1.09 fold enrichment (6-mer frequency, TF over GST control)",–,"1.06 fold enrichment (6-mer frequency, TF over GST control)"
CGTTTG,"1.05 fold enrichment (6-mer frequency, TF over GST control)",–,"1 fold enrichment (6-mer frequency, TF over GST control)","1.1 fold enrichment (6-mer frequency, TF over GST control)",–
GGTGGT,"1.05 fold enrichment (6-mer frequency, TF over GST control)",–,"1.03 fold enrichment (6-mer frequency, TF over GST control)",–,–
GGTCAC,"1.08 fold enrichment (6-mer frequency, TF over GST control)",–,–,–,–
TGCAAG,"1.09 fold enrichment (6-mer frequency, TF over GST control)","1 fold enrichment (6-mer frequency, TF over GST control)",–,"1.05 fold enrichment (6-mer frequency, TF over GST control)",–
GCTAAC,"1.11 fold enrichment (6-mer frequency, TF over GST control)","1.1 fold enrichment (6-mer frequency, TF over GST control)","1.18 fold enrichment (6-mer frequency, TF over GST control)",–,–
CGCCGG,"1.01 fold enrichment (6-mer frequency, TF over GST control)",–,"1.08 fold enrichment (6-mer frequency, TF over GST control)","1.02 fold enrichment (6-mer frequency, TF over GST control)",–
ACGCGG,"1.04 fold enrichment (6-mer frequency, TF over GST control)","1.02 fold enrichment (6-mer frequency, TF over GST control)","1.05 fold enrichment (6-mer frequency, TF over GST control)","1.07 fold enrichment (6-mer frequency, TF over GST control)",–
GGCTAC,"1.17 fold enrichment (6-mer frequency, TF over GST control)",–,"1.19 fold enrichment (6-mer frequency, TF over GST control)","1.16 fold enrichment (6-mer frequency, TF over GST control)",–
CGCGTT,"1.1 fold enrichment (6-mer frequency, TF over GST control)",–,"1.06 fold enrichment (6-mer frequency, TF over GST control)","1.02 fold enrichment (6-mer frequency, TF over GST control)",–
TCACCG,"1.06 fold enrichment (6-mer frequency, TF over GST control)","1.06 fold enrichment (6-mer frequency, TF over GST control)","1.13 fold enrichment (6-mer frequency, TF over GST control)","1.01 fold enrichment (6-mer frequency, TF over GST control)",–
CCCGTC,"1.12 fold enrichment (6-mer frequency, TF over GST control)","1.11 fold enrichment (6-mer frequency, TF over GST control)",–,"1.12 fold enrichment (6-mer frequency, TF over GST control)",–
CAATGG,"1.14 fold enrichment (6-mer frequency, TF over GST control)","1.04 fold enrichment (6-mer frequency, TF over GST control)",–,–,–

Sequence,binding signal (FLI1),binding signal (SPI1),binding signal (ELK3),binding signal (ELF5),binding signal (CRX)
ATAGCC,"1.03 fold enrichment (6-mer frequency, TF over GST control)",–,"1.01 fold enrichment (6-mer frequency, TF over GST control)",–,"1.02 fold enrichment (6-mer frequency, TF over GST control)"
CGTCCA,"1.13 fold enrichment (6-mer frequency, TF over GST control)","1.03 fold enrichment (6-mer frequency, TF over GST control)","1.13 fold enrichment (6-mer frequency, TF over GST control)",–,–
CGCACG,"1.1 fold enrichment (6-mer frequency, TF over GST control)",–,"1.02 fold enrichment (6-mer frequency, TF over GST control)","1.02 fold enrichment (6-mer frequency, TF over GST control)",–
GCACAC,"1.02 fold enrichment (6-mer frequency, TF over GST control)",–,–,–,–
CCAAGC,"1.01 fold enrichment (6-mer frequency, TF over GST control)",–,–,–,–
GCAAAC,"1.04 fold enrichment (6-mer frequency, TF over GST control)","1.07 fold enrichment (6-mer frequency, TF over GST control)","1.04 fold enrichment (6-mer frequency, TF over GST control)",–,–
TGGGCA,"1.05 fold enrichment (6-mer frequency, TF over GST control)","1.08 fold enrichment (6-mer frequency, TF over GST control)","1.19 fold enrichment (6-mer frequency, TF over GST control)",–,–
TCGTCC,"1.1 fold enrichment (6-mer frequency, TF over GST control)","1.03 fold enrichment (6-mer frequency, TF over GST control)","1.18 fold enrichment (6-mer frequency, TF over GST control)","1.02 fold enrichment (6-mer frequency, TF over GST control)",–
CACCGG,"1.11 fold enrichment (6-mer frequency, TF over GST control)","1.08 fold enrichment (6-mer frequency, TF over GST control)","1.16 fold enrichment (6-mer frequency, TF over GST control)","1.03 fold enrichment (6-mer frequency, TF over GST control)",–
CAGCCT,"1.14 fold enrichment (6-mer frequency, TF over GST control)","1.03 fold enrichment (6-mer frequency, TF over GST control)",–,–,"1.06 fold enrichment (6-mer frequency, TF over GST control)"
CAGCAT,"1.04 fold enrichment (6-mer frequency, TF over GST control)",–,"1.19 fold enrichment (6-mer frequency, TF over GST control)",–,–
CCCAAG,"1.09 fold enrichment (6-mer frequency, TF over GST control)","1.03 fold enrichment (6-mer frequency, TF over GST control)","1 fold enrichment (6-mer frequency, TF over GST control)",–,–
TCAGTT,"1.02 fold enrichment (6-mer frequency, TF over GST control)",–,"1.09 fold enrichment (6-mer frequency, TF over GST control)",–,–
GTAACC,"1.04 fold enrichment (6-mer frequency, TF over GST control)","1.01 fold enrichment (6-mer frequency, TF over GST control)","1.04 fold enrichment (6-mer frequency, TF over GST control)","1.07 fold enrichment (6-mer frequency, TF over GST control)",–
CCGCAG,"1.12 fold enrichment (6-mer frequency, TF over GST control)","1.11 fold enrichment (6-mer frequency, TF over GST control)","1.14 fold enrichment (6-mer frequency, TF over GST control)","1.04 fold enrichment (6-mer frequency, TF over GST control)",–
CGTTGT,"1.15 fold enrichment (6-mer frequency, TF over GST control)",–,–,"1.07 fold enrichment (6-mer frequency, TF over GST control)",–
AGCGCT,"1.1 fold enrichment (6-mer frequency, TF over GST control)",–,"1.14 fold enrichment (6-mer frequency, TF over GST control)","1 fold enrichment (6-mer frequency, TF over GST control)","1.01 fold enrichment (6-mer frequency, TF over GST control)"
TGGCTG,"1.11 fold enrichment (6-mer frequency, TF over GST control)","1.02 fold enrichment (6-mer frequency, TF over GST control)",–,"1.01 fold enrichment (6-mer frequency, TF over GST control)",–
